Compounds without any hit were thinned out: in the full panel of roughly 83,000, 20% have a hit.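 Method: cells in 96-well plates; compound added at one concentration; 48 h incubation; percent growth measured; values under 10 scored active.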 A number with no mark means an inactive call. Activity calls are given as the source filed them.
Legend:
Test in all cases: NCI-60 one-dose screen, 48 h (100 = growth as untreated, 0 = no growth, -100 = all killed)
Settings in all cases: 10 µM unless noted
[1] = test system: HCT-15 colon
[2] = test system: HT29 colon
[3] = test system: SNB-75 CNS
[4] = test system: SNB-19 CNS
[5] = test system: U251 CNS
[6] = test system: PC-3 prostate
[7] = test system: SK-MEL-5 melanoma
[8] = test system: UACC-62 melanoma
[9] = test system: LOX IMVI melanoma
[10] = test system: SK-MEL-28 melanoma
[11] = test system: SK-MEL-2 melanoma
[12] = test system: EKVX NSCLC
[13] = test system: SN12C renal
[14] = test system: UO-31 renal
[15] = test system: TK-10 renal
[16] = test system: ACHN renal
[17] = test system: CAKI-1 renal
[18] = test system: A498 renal
[19] = test system: CCRF-CEM leukemia
[20] = test system: MOLT-4 leukemia

Row | Compound | growth [1] | growth [2] | growth [3] | growth [4] | growth [5] | growth [6] | growth [7] | growth [8] | growth [9] | growth [10] | growth [11] | growth [12] | growth [13] | growth [14] | growth [15] | growth [16] | growth [17] | growth [18] | growth [19] | growth [20]
1 | CCCCCc1ccc(S(=O)(=O)Nc2cccc(-c3csc(NC(=O)CN4CCN(C)CC4)n3)c2)cc1 | 11.7% | 25.5% | 89.5% | 85% | 49.7% | 67.1% | 50.8% | 92.2% | -58% (active) | 89.4% | 100% | 89.2% | 90.6% | 75% | 115% | 91.8% | 78.5% | 82.9% | 27.2% | 20.8%
2 | COc1ccc(NC(=O)CSc2nnc(-c3ccc4nc(-c5ccc(OC)c(OC)c5)[nH]c4c3)o2)cc1OC | 108% | 105% | 100% | 113% | 112% | 102% | 88.3% | 92% | 98% | 97% | 103% | 107% | 100% | 73.5% | 117% | 94.2% | 94.7% | 93.3% | 86% | 86.6%
3 | Cc1ccc(-c2cc3nc(C(Cl)Cl)nc(C)n3n2)cc1 | 109% | 104% | 129% | 104% | 108% | 98.1% | 98.2% | 99.6% | 96.8% | 105% | 110% | 92.3% | 113% | 80.9% | 166% | 87.4% | 96.4% | 132% | 98.4% | 103%
4 | CC(C)c1ccc(NCc2cn(-c3ccc(C(=O)O)cc3)nc2-c2cc(C(F)(F)F)cc(C(F)(F)F)c2)cc1 | 73.7% | 80.9% | 89% | 83.8% | 86.2% | 70.4% | 96% | 81.9% | 91.9% | 93.3% | 91.8% | 79.2% | 85.9% | 78.6% | 118% | 92.6% | 63.7% | 90% | 74.8% | 71.6%
5 | CCCn1cnc2c(c1=N)C(c1ccc(F)cc1)c1sc3c(CC)cccc3c1O2 (stereo not drawn) | 12.6% | 9.3% (active) | 14.8% | 15.3% | 18.5% | 24% | -12.2% (active) | 14% | 5.54% (active) | 40.4% | 49.4% | 33.4% | 20.6% | 27% | 61.3% | 18.3% | 20.7% | -25.7% (active) | 8.39% (active) | 9.49% (active)
6 | CC[C@]12C=CCN3CC[C@@]4(c5cc(NC(=O)COc6cc(O)c7c(=O)cc(-c8ccccc8)oc7c6)c(OC)cc5N(C)[C@H]4[C@@](O)(C(=O)OC)[C@@H]1OC(C)=O)[C@@H]32 | -69% (active) | -61% (active) | -34.2% (active) | -54.3% (active) | -87.5% (active) | -88.7% (active) | -90.9% (active) | -87.3% (active) | -93.2% (active) | -89% (active) | -82.9% (active) | -42.2% (active) | -75.4% (active) | -84.9% (active) | -45.5% (active) | -78.1% (active) | -78.3% (active) | -89.6% (active) | -20.2% (active) | -23% (active)
7 | CC(=O)N1C(=S)NC(=O)C1CC(C)C (stereo not drawn) | 99.7% | 115% | 103% | 102% | 101% | 106% | 106% | 93.7% | 95.5% | 101% | 102% | 102% | 101% | 93.2% | 100% | 105% | 96.3% | 109% | 103% | 105%
8 | C=CCn1c(SCC(=O)Nc2ccc(C(=O)/C=C/c3cccc([N+](=O)[O-])c3)cc2)nnc1-c1c[nH]c2ccccc12 | 91.7% | 98.4% | 97% | 89.4% | 94.4% | 77.8% | 59.5% | 66.9% | 31.1% | 95.4% | 93.9% | 89.1% | 85.2% | 67.8% | 102% | 91.1% | 87.1% | 87.4% |  | 
9 | NC(N)=Nc1ccc(Oc2cccc(NC(N)=Nc3ccc(Br)c(C(F)(F)F)c3)c2)cc1 | 83.1% | 40.1% | 62.5% | 10.2% | 21.4% | 4.3% (active) | 36.8% | 44.2% | -58.9% (active) | 64.1% | 83.2% | 59.3% | 24.5% | 89.3% | 65.3% | 92.9% | 72% | 48.4% | 53.3% | 49.3%
10 | Cn1ccnc1C(=O)/C=C/c1ccc(CNC(=O)c2ccc(S(F)(F)(F)(F)F)cc2)cc1 | -5.91% (active) | 10.4% | 57.6% | 3.58% (active) | 8.6% (active) | 26.4% | 61.3% | 31.2% | -80.3% (active) | 82.4% | 92.9% | 40% | 25.6% | 34.7% | 91.1% | 49.8% | 47% | 73.5% | 2.63% (active) | 0.864% (active)
11 | C#Cc1nc(C(C)=O)cs1 | 99.4% | 110% | 85.5% | 102% | 102% | 98.4% | 104% | 94.3% | 94.7% | 106% | 111% | 103% | 102% | 90.1% | 104% | 106% | 87.2% | 106% | 96.9% | 101%
12 | COc1ccc(C(=O)CSc2nc3c(c(Nc4ccc(S(N)(=O)=O)cc4)n2)CCCC3)cc1 | 88.4% | 96.4% | 119% | 94.1% | 89.9% | 83.7% | 96.6% | 93.5% | 83% | 110% | 104% | 96.7% | 89.9% | 81.1% | 120% | 89.9% | 70.9% | 86.5% | 83.1% | 75.7%
13 | C=C1CC[C@@H]2[C@]3(C)COC(c4ccccc4)O[C@@H]3CC[C@@]2(C)[C@@H]1C/C=C1/C(=O)OC[C@H]1O (stereo partly drawn) | 65.5% | 54.8% | 100% | 97% | 64.2% | 82.4% | 94.7% | 85.7% | 33.8% | 107% | 93.3% | 100% | 79.9% | 75.7% | 109% | 100% | 83.7% | 109% | 9.03% (active) | 84%
14 | O=C1CC(=O)N2CSCN(C(c3ccccc3)c3nc4ncncc4[nH]3)C2=N1 (stereo not drawn) | 100% | 106% | 99.8% | 93.8% | 97.9% | 98% | 105% | 97% | 108% | 117% | 96.6% | 94.3% | 103% | 79.6% | 106% | 99.8% | 93.2% | 85.8% | 108% | 112%
15 | Cc1ccc(S(=O)(=O)N(CC[C@@H]2C[C@H]2c2cc3ccccc3o2)S(=O)(=O)c2ccc(C)cc2)cc1 | 94.5% | 94% | 89% | 94.6% | 92.5% | 87% | 96.1% | 69.1% | 95.1% | 93.5% | 102% | 95.3% | 94.6% | 80% | 98.6% | 98.2% | 86% | 75.8% | 93.3% | 88.8%

Reference: PubChem BioAssay (NCI)
